Laboratory results: PubChem BioAssay (NCATS)
Results filed as inconclusive are left out. Where a call stands in place of a potency, no number is given. Calls of active or inactive are those of the source. The call rests on the fitted dose curve; in most records, active means well fitted cell-killing curve with a large enough effect; inconclusive means small, poorly fitted or top-dose-only effect, or effect the other way; inactive means no such curve, though single readings can be large or run the other way.

Assay: Quantitative High-Throughput drug screen in 47 multiple myeloma cell lines against the NCATS MIPE library collection: EJM_DSMZ cell viability assay (AID 1918926; further: nearly all actives have a fitted effect of over 30% in size)
Details: EJM myeloma cell viability, CellTiter-Glo ATP, 48 h; series mostly up to 45.8 µM
Text: PI: Beverly A. Mock Ph.D.
Laboratory of Cancer Biology and Genetics,
Center for Cancer Research, National Cancer Institute,
National Institute of Health, Bethesda, Maryland
Drug resistance and disease progression are common in multiple myeloma (MM) patients, underscoring the need for new therapeutic combinations. […] We hypothesized that effective combinations would reduce MYC expression and enhance p16 activity. […] These preclinical data identify potentially useful drug combinations for evaluation in drug-resistant MM and reveal potential mechanisms of combined drug sensitivity.
Described herein is the primary MIPE qHTS used to cherrypick compounds. Validated compounds were then further tested for potential synergistic activiy.
[1] Peat TJ, Gaikwad SM, Dubois W, Gyabaah-Kessie N, Zhang S, Gorjifard S, Phyo Z, Andres M, Hughitt VK, Simpson RM, Miller MA, Girvin AT, Taylor A, Williams D, D'Antonio N, Zhang Y, Rajagopalan A, Flietner E, Wilson K, Zhang X, Shinn P, Klumpp-Thomas C, McKnight C, Itkin Z, Chen L, Kazandijian D, Zhang J, Michalowski AM, Simmons JK, Keats J, Thomas CJ, Mock BA. Drug combinations identified by high-throughput screening promote cell cycle transition and upregulate Smad pathways in myeloma. Cancer Lett. 2023 Aug 1;568:216284. doi: 10.1016/j.canlet.2023.216284. Epub 2023 Jun 24. PMID: 37356470; PMCID: PMC10408729.
SEQUENCE No. (e.g., 1, 2, 3, etc.); […] (e.g., Cells, Incubation, Reagent, etc.); VALUE and DESCRIPTION.
1; Cells; 5 uL; white, solid bottom 1536-well Greiner assay plate.
2; Compounds; 23 nL; Kalypsis pin tool (Wako USA) equipped with a 1536-well pin head to transfer to the assay plates.
3; Incubation; 48 hours; 37C incubation.
4; Reagent;5uL; CellTiter Glo (Promega).
5; Detector; 425V; Luminescence; Viewlux PerkinElmer.
NOTES (numbers refer to Sequence numbers above)
1. The cell-based screening methods employed in this study were like those previously published. Briefly, the corresponding myeloma cell lines were screened in 1,536-well plates with 500 cells, 5-uL per well for inhibition of cell viability (assessed by measuring ATP levels with CellTiterGlo).
2. NCATS MIPE 4.0 library of approved and investigational drugs were added using the Kalypsis pin tool. Wells treated with DMSO only for 100% viability and media only wells for 0% viability were used as controls.
3. The assay plates were covered and incubated for 48 hours in a 37C, 5% CO2 incubator with controlled humidity.
4. After 48 hours, CellTilter-GloTM luminescent substrate mix (Promega) reagent was added to the assay plate and plates we incubated for 5 min at room temperature.
5. Signal was measured as median relative luminescence units on a ViewLux (PerkinElmer) multiplate reader.
[1] Heske CM, Davis MI, Baumgart JT, Wilson K, Gormally MV, Chen L, Zhang X, Ceribelli M, Duveau DY, Guha R, Ferrer M, Arnaldez FI, Ji J, Tran HL, Zhang Y, Mendoza A, Helman LJ, Thomas CJ. Matrix Screen Identifies Synergistic Combination of PARP Inhibitors and Nicotinamide Phosphoribosyltransferase (NAMPT) Inhibitors in Ewing Sarcoma. Clin Cancer Res. 2017 Dec 1;23(23):7301-7311. doi: 10.1158/1078-0432.CCR-17-1121. Epub 2017 Sep 12. PMID: 28899971; PMCID: PMC6636827.
Potency means the concentration at half of the fitted maximal effect.

SMILES	Potency
CC(C)=CCCC(C)=CCCC(C)=CCCC(C)=CCCC(C)=CCCC(C)=CCCC(C)=CCCC(C)=CCCC(C)=CCO	inactive
C#C[C@]1(O)CC[C@H]2[C@H]3CCc4cc(OC)ccc4[C@H]3CC[C@@]21C	13.2 µM (active)
NC[C@H]1O[C@H](O[C@@H]2[C@@H](O)[C@@H](O[C@H]3O[C@H](CO)[C@@H](O)[C@H](N)[C@@H]3O)[C@H](N)C[C@@H]2N)[C@H](O)[C@@H](O)[C@H]1O	inactive
COc1ccc(-c2nc3ccc(C4=NNC(=O)CC4C)cc3[nH]2)cc1 (stereo not given)	inactive
O=C(O)C1=NC(C(=O)O)CC(C=CN2c3cc(O)c(OC4OC(CO)C(O)C(O)C4O)cc3CC2C(=O)O)=C1 (stereo not given)	inactive
CO[C@H]1O[C@@H]2O[C@@]3(C)CC[C@@H]4[C@@H](C)CC[C@@H]([C@H]1C)[C@@]24OO3	1.48 µM (active)
CN1C(=O)C(Cc2c[nH]c3ccccc23)NC1=S (stereo not given)	inactive
CN1CCN2c3ncccc3Cc3ccccc3C2C1 (stereo not given)	inactive
O=c1cc(-c2ccc(O)c(O)c2)oc2cc(O)cc(O)c12	inactive
CCC(=C(c1ccc(O)cc1)c1ccc(OCCNC)cc1)c1ccccc1	23.5 µM (active)
CC1(C)OC2CC3C4CC(F)C5=CC(=O)C=CC5(C)C4C(O)CC3(C)[C@]2(C(=O)CO)O1 (stereo not given in full)	inactive
CCN(CC)CCCCNc1nc2cc(Cl)c(Cl)cc2nc1-c1ccc(-c2cccs2)s1	11.8 µM (active)
CN1N=C(N)c2cn([C@@H]3O[C@H](COP(=O)(O)O)[C@@H](O)[C@@H]3O)c3ncnc1c23	7.43 µM (active)
COc1cc2c(cc1OC)[C@@H]1Cc3ccc(OC)c(OC)c3CN1CC2	10.5 µM (active)
Cc1cc2c(cc1C1(c3ccc(C(=O)O)cn3)CC1)C(C)(C)CCC2(C)C	inactive
CN1CCN(c2cccc(Nc3nc4c(-c5ccc(S(C)(=O)=O)cc5)cccn4n3)c2)CC1	4.18 µM (active)
CN(C)c1nc(Cc2ccc(NC(=O)c3ccc(C(F)(F)F)cc3)cc2)nc(N(C)C)c1CC(=O)O	inactive
COc1cccc(OC)c1-c1cc(C(=O)NC2(C(=O)O)C3CC4CC(C3)CC2C4)nn1-c1ccnc2cc(Cl)ccc12 (stereo not given)	inactive
O=C(Nc1cccc2c(=O)cc(-c3nn[nH]n3)oc12)c1ccc(OCCCCc2ccccc2)cc1	inactive
Cc1cc(CS(=O)(=O)c2ccccc2)cc(OCc2ccc(CN3CCC[C@H]3CO)cc2)c1	inactive

SMILES	Potency
COc1cc2ncn(-c3cc(OCc4ccccc4S(C)(=O)=O)c(C#N)s3)c2cc1OC	3.72 µM (active)
O=C(CO)N1CCC(c2[nH]nc(-c3ccc(Cl)cc3)c2-c2ccncn2)CC1	inactive
C=CC(=O)Nc1cccc(Sc2nc(Nc3ccc(N4CCN(C)CC4)cc3)ncc2Cl)c1	18.7 µM (active)
CON(C)C(=O)N1N=C(c2cc(F)ccc2F)S[C@]1(CCCN)c1ccccc1	inactive
N=C1SC(=Cc2ccc(-c3ccc4c(c3)C(=O)NC4=O)o2)C(=O)N1c1ccc(Br)cc1	4.18 µM (active)
CC(C)(C)c1nc(-c2cccc(NS(=O)(=O)c3c(F)cccc3F)c2F)c(-c2ccnc(N)n2)s1	20.9 µM (active)
CCN(CCO)CCCOc1ccc2c(Nc3cc(CC(=O)Nc4cccc(F)c4)[nH]n3)ncnc2c1	inactive
COC(=O)N1CCN(Cc2cccc(NC(=O)Nc3ccc(C)nc3)c2F)CC1	inactive
N[C@@H](CC(=O)N1CCn2c(nnc2C(F)(F)F)C1)Cc1cc(F)c(F)cc1F	inactive
O=C(c1ccc(C(=O)N2CCC(N3CCCC3)CC2)c(Nc2ccccc2)c1)N1CCC(N2CCCC2)CC1	14.8 µM (active)
Fc1ccc(C(c2ccc(F)cc2)N2CCN(CC=Cc3ccccc3)CC2)cc1	inactive
Nc1ccc(-c2ccc3ncc4ccc(=O)n(-c5cccc(C(F)(F)F)c5)c4c3c2)cn1	0.0187 µM (active)
CN(C)CCOc1ccc(C(=C(CCCl)c2ccccc2)c2ccccc2)cc1	18.7 µM (active)
CN(C)c1ccc(-c2nc3ncc(Cl)c(N4CCN(CC(=O)Nc5nccs5)CC4)c3[nH]2)cc1	5.9 µM (active)
Cn1c(=O)c(Oc2ccc(F)cc2F)cc2cnc(NC3CCOCC3)nc21	inactive
OCCn1cc(-c2ccc3c(c2)CCC3=NO)c(-c2ccncc2)n1	inactive
CN1CC(=O)N2C(Cc3c([nH]c4ccccc34)[C@H]2c2ccc3c(c2)OCO3)C1=O (stereo not given in full)	inactive
Cc1cccc(-c2[nH]c(C(C)(C)C)nc2-c2ccc3c(c2)OCO3)n1	11.8 µM (active)
O=C(NC[C@H](O)CO)c1ccncc1Nc1ccc(I)cc1F	18.7 µM (active)
Cc1ccc2c(c1)c1c(n2CCc2ccc(C)nc2)CCN(C)C1	inactive
